The values that follow come from the antibiotic and cytotoxicity screens of Wong et al. (2023).

Among all 39,000 compounds or so, about 3,300 (8.5%) were called active. The full list was thinned out, with actives kept by preference.

This assay deals with HepG2. Nature of the assay: cytotoxicity call (relative viability < 0.9). The conditions noted are these: 10 µM.
For the compound `Cc1noc(C)c1S(=O)(=O)Nc1ccc2c(c1)C(=O)N([C@H](C)CO)C[C@H](C)[C@H](CN(C)C(=O)Nc1ccc(C(F)(F)F)cc1)OCCCC[C@H](C)O2`, the cytotoxicity call was “inactive”.

Take `COc1ccc(CN(C)C[C@H]2OCCCC[C@H](C)Oc3ccc(NC(=O)Nc4ccc(C(F)(F)F)cc4)cc3C(=O)N([C@@H](C)CO)C[C@H]2C)cc1`: the cytotoxicity call is “active”.

With `O=C(NC1CCCCCCC1)c1ccccc1-c1ccccc1`, the cytotoxicity call is “inactive”.

Regarding `C[C@H](O)C#Cc1ccc2c(c1)O[C@H](CN(C)C(=O)CN(C)C)[C@@H](C)CN([C@@H](C)CO)S2(=O)=O`, the cytotoxicity call is “inactive”.

For `C[C@@H]1CN([C@H](C)CO)C(=O)c2cccc(NC(=O)NC3CCCCC3)c2O[C@H]1CN(C)S(=O)(=O)c1cn(C)cn1`, the cytotoxicity call was “inactive”.

Regarding `Cc1ccc(Oc2ccc(CN)cc2)cc1`, the cytotoxicity call is “active”.

Regarding `C[C@@H]1CN([C@H](C)CO)C(=O)c2cc(NC(=O)CCCN(C)C)ccc2O[C@@H](C)CCCCO[C@H]1CN(C)CC1CCCCC1`, the cytotoxicity call is “inactive”.

On to `C[C@H]1CN([C@@H](C)CO)C(=O)c2cc(NC(=O)CCCN(C)C)ccc2O[C@@H]1CN(C)C(=O)Nc1ccccc1`, for which the cytotoxicity call was “inactive”.

`C[C@H](CO)N1C[C@H](C)[C@H](CN(C)Cc2ccc(-c3ccccc3)cc2)Oc2c(NS(=O)(=O)c3ccc(F)cc3)cccc2C1=O`: the cytotoxicity call was “active”.

With `COc1ccc(NC(=O)Nc2ccc3c(c2)CC(=O)N([C@@H](C)CO)C[C@@H](C)[C@H](CN(C)Cc2ccc(Oc4ccccc4)cc2)O3)cc1`, the cytotoxicity call is “active”.

`O=C(C[C@H]1C=C[C@@H](NC(=O)Cc2ccccn2)[C@H](CO)O1)NCCCN1CCOCC1`: the cytotoxicity call was “inactive”.

As to `Cc1cccc(-n2cc(CN)cn2)c1`, the cytotoxicity call was “inactive”.

In the case of `COCC#Cc1cnc2c(c1)C(=O)N([C@H](C)CO)C[C@@H](C)[C@@H](CN(C)S(=O)(=O)c1cn(C)cn1)O2`, the cytotoxicity call is “inactive”.

For `C[C@H]1CN([C@@H](C)CO)S(=O)(=O)c2ccc(-c3cccc(C(=O)N(C)C)c3)cc2O[C@@H]1CN(C)C(=O)Cc1ccccn1`, the cytotoxicity call was “inactive”.

In the case of `C[C@@H]1CN([C@@H](C)CO)C(=O)c2cc(NS(=O)(=O)c3ccc(Cl)cc3)ccc2O[C@@H](C)CCCCO[C@@H]1CN(C)CC1CCCCC1`, the cytotoxicity call is “inactive”.

Regarding `Cc1ccc(S[C@]2(C(=O)NCc3ccccc3)CC(=O)N(C3CCCCC3)[C@@H]2c2ccc(CO)cc2I)cc1`, the cytotoxicity call is “inactive”.

Consider `C[C@@H]1CN([C@H](C)CO)C(=O)c2cc(NC(=O)CCN3CCOCC3)ccc2O[C@@H]1CN(C)Cc1ccccc1`, for which the cytotoxicity call was “inactive”.

Consider `COC(=O)C[C@H]1CC[C@@H]2[C@H](COC[C@@H](O)CN2S(=O)(=O)c2ccccc2C)O1`, for which the cytotoxicity call was “inactive”.

As to `C[C@H]1CN([C@@H](C)CO)C(=O)Cc2cc(NS(=O)(=O)c3ccc(F)cc3)ccc2O[C@@H]1CN(C)Cc1ccc(Cl)c(Cl)c1`, the cytotoxicity call was “active”.

On to `O=C1O[C@H](c2ccccc2)[C@H](c2ccccc2)N2[C@H]1[C@@H](C(=O)O)[C@]1(C(=O)Nc3ccc(C#CC4=CCCCC4)cc31)[C@H]2C1CCCCC1`, for which the cytotoxicity call is “active”.

Turning to `C[C@H](CO)N1C[C@H](C)[C@H](CN(C)CC2CCCCC2)Oc2ccc(NC(=O)CCCCCC(=O)Nc3ccccc3N)cc2C1=O`, the cytotoxicity call is “active”.

As for `C[C@H]1CN([C@@H](C)CO)C(=O)Cc2cc(NC(=O)NC3CCCCC3)ccc2O[C@@H]1CN(C)Cc1ccc(Oc2ccccc2)cc1`, the cytotoxicity call is “inactive”.

As for `C[C@@H]1CCCCO[C@@H](CN(C)C(=O)Nc2ccccc2)[C@H](C)CN([C@@H](C)CO)C(=O)c2cc(NS(=O)(=O)c3ccccc3)ccc2O1`, the cytotoxicity call was “inactive”.

Take `C/C=C/c1ccc([C@@H]2[C@H](CO)N(S(=O)(=O)CC)C23CN(C(=O)CN(C)C)C3)cc1`: the cytotoxicity call was “inactive”.

For the compound `C[C@@H]1CN([C@H](C)CO)C(=O)Cc2cc(NC(=O)Nc3ccc(C(F)(F)F)cc3)ccc2O[C@@H]1CN(C)Cc1ccc(C(=O)O)cc1`, the cytotoxicity call is “inactive”.

On to `NC(=O)CC[C@H](N)C(=O)O`, for which the cytotoxicity call is “inactive”.

Turning to `O=C(C[C@H]1CC[C@H](NS(=O)(=O)c2ccccc2)[C@@H](CO)O1)NCc1ccncn1`, the cytotoxicity call was “inactive”.

Take `COc1ccc(S(=O)(=O)Nc2ccc3c(c2)C(=O)N([C@@H](C)CO)C[C@H](C)[C@@H](CN(C)Cc2ccccc2)OCCCC[C@@H](C)O3)cc1`: the cytotoxicity call was “inactive”.

For the compound `COc1ccc(S(=O)(=O)N(C)C[C@H]2Oc3ccc(N(C)C)cc3CC(=O)N([C@@H](C)CO)C[C@H]2C)cc1`, the cytotoxicity call was “inactive”.

Turning to `C[C@@H]1CN([C@@H](C)CO)C(=O)c2cc(NS(=O)(=O)c3ccccc3)ccc2O[C@@H](C)CCCCO[C@H]1CN(C)C(=O)Nc1ccc(C(F)(F)F)cc1`, the cytotoxicity call was “inactive”.

Take `COCCOC(=O)N1C(=O)[C@@]2(c3cc(C#CCC(C(=O)OC)C(=O)OC)ccc31)[C@H](C(=O)N1CCCCCCC1)[C@H]1C(=O)O[C@H](c3ccccc3)[C@H](c3ccccc3)N1[C@@H]2c1ccc(O)cc1`: the cytotoxicity call is “active”.

For the compound `O=C(N/N=C/[C@H](O)[C@@H](O)[C@H](O)CO)c1ccccc1O`, the cytotoxicity call was “inactive”.

As for `Cc1noc(C)c1NC(=O)N(C)C[C@@H]1Oc2c(NC(=O)NC(C)C)cccc2C(=O)N([C@H](C)CO)C[C@@H]1C`, the cytotoxicity call was “inactive”.

`C[C@@H]1CN([C@@H](C)CO)C(=O)c2cc(NS(=O)(=O)c3ccc(Cl)cc3)ccc2O[C@@H]1CN(C)Cc1ccc(C(=O)Nc2ccccc2N)cc1`: the cytotoxicity call is “active”.

On to `Cc1ccc(S(=O)(=O)Nc2ccc3c(c2)C(=O)N([C@@H](C)CO)C[C@H](C)[C@H](CN(C)C(=O)Cc2ccccc2)OCCCC[C@@H](C)O3)cc1`, for which the cytotoxicity call is “inactive”.

Take `Cc1cc(C)n(-c2ccc(=O)n(CC(=O)N3CCN(S(=O)(=O)c4ccc(F)cc4)CC3)n2)n1`: the cytotoxicity call was “inactive”.

Regarding `COc1ccc(S(=O)(=O)Nc2ccc3c(c2)C(=O)N([C@@H](C)CO)C[C@H](C)[C@H](CN(C)Cc2ccc(C(=O)O)cc2)OCCCC[C@@H](C)O3)cc1`, the cytotoxicity call was “inactive”.
